For 81 sequences, binding signal results are on record in publication PMC6602471.

The full ranking holds about 1,300 sequences; the median of “log fluorescence intensity” is about 8.3, and the highest 2% start at about 12. What follows is part of a selection rich in the highest values, with near analogues and random picks from the rest.

This assay addresses T1, ETS1 (Homo sapiens, UniProt P14921 1-441).
T1 sequence: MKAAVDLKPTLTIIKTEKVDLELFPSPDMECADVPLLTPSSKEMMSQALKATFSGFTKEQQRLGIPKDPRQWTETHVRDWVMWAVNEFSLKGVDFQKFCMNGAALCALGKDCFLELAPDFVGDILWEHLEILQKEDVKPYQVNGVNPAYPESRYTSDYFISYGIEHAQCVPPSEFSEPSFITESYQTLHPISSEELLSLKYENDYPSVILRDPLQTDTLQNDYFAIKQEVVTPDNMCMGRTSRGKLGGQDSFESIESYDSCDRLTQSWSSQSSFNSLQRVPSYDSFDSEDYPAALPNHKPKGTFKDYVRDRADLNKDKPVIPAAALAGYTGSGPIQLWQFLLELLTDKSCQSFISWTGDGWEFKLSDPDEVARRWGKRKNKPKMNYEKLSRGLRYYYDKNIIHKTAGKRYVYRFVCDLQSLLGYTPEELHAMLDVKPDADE
The experiment in a line: custom PBM; custom protein-binding microarray; buffer, salt, pH and temperature not stated; high values mean tight binding. The following applies: dsDNA, one strand shown.
Turning to “GGAAAAAGGCCCAGGGTAACACCGGAAGTGGGCTCAGTCTTGATTCGCTTGACGCTGCTG”, the binding signal is 12 log fluorescence intensity. Then “CTGGGACTTGACCCGACTCTGCCACGTGGGTCGTTTGTCTTGATTCGCTTGACGCTGCTG”, with 8.49 log fluorescence intensity; and “TGTCGGGTAAGGGAATGTAGATGACGTGAATGAAAAGTCTTGATTCGCTTGACGCTGCTG”, with 8.36 log fluorescence intensity. Then “GGCAAAAGGCCCAGGGTAACACCGGAAGTGGGCTTAGTCTTGATTCGCTTGACGCTGCTG”, with 11.7 log fluorescence intensity.

Take “GGAAAAAGGCCAAGGGTAACACCGGAAGTGGGCTTAGTCTTGATTCGCTTGACGCTGCTG”: the binding signal was 12 log fluorescence intensity. Then “GGAAAAAGGCCCAGGGTAACACCGGAAGTGGGCTTTGTCTTGATTCGCTTGACGCTGCTG”, with 12.1 log fluorescence intensity; and “TGAAAAAGGCCCAGGGTAACACCGGAAGTGGGCTTAGTCTTGATTCGCTTGACGCTGCTG”, with 11.8 log fluorescence intensity; and “GGAAAAAGGCCCATGGTAACACCGGAAGTGGGCTTAGTCTTGATTCGCTTGACGCTGCTG”, with 11.9 log fluorescence intensity.

For the sequence “CGGAAGTGTCGTAAACGTCGGATATCCGGTTCTGCTGTCTTGATTCGCTTGACGCTGCTG”, the binding signal is 11.8 log fluorescence intensity. Under “GGAAAAAGGCCCAGGGCAACACCGGAAGTGGGCTTAGTCTTGATTCGCTTGACGCTGCTG” stands 12.2 log fluorescence intensity; under “GGAAAAAGGGCCAGGGTAACACCGGAAGTGGGCTTAGTCTTGATTCGCTTGACGCTGCTG”, 12 log fluorescence intensity. Under “GGAAAAAGGCCCAGGGTAACACCGGAACTGGGCTTAGTCTTGATTCGCTTGACGCTGCTG” stands 9.07 log fluorescence intensity; under “CGGAAGTGTCGTAAACGGCGGATATCCGGTTCTTCTGTCTTGATTCGCTTGACGCTGCTG”, 12.4 log fluorescence intensity. Under “GGAAAAAGGCCCAGGGAAACACCGGAAGTGGGCTTAGTCTTGATTCGCTTGACGCTGCTG” stands 12.3 log fluorescence intensity; under “GGAAAAAAGCCCAGGGTAACACCGGAAGTGGGCTTAGTCTTGATTCGCTTGACGCTGCTG”, 12.1 log fluorescence intensity; under “AGAAAAAGGCCCAGGGTAACACCGGAAGTGGGCTTAGTCTTGATTCGCTTGACGCTGCTG”, 11.9 log fluorescence intensity.

In the case of “TCCGGCTACCAGCTCCACCCACTTCAGGCCTTATAGGTCTTGATTCGCTTGACGCTGCTG”, the binding signal is 8.46 log fluorescence intensity. Under “GCTGCTGCGGTGCATACCCCACCGGAAGTGACCCCGGTCTTGATTCGCTTGACGCTGCTG” stands 11 log fluorescence intensity; under “TCCGGCTACCAGCTCCACTCACTTCAGGCCTTGTAGGTCTTGATTCGCTTGACGCTGCTG”, 8.4 log fluorescence intensity; under “GGAACAAGGCCCAGGGTAACACCGGAAGTGGGCTTAGTCTTGATTCGCTTGACGCTGCTG”, 11.9 log fluorescence intensity.

As for “CGGAAGTGTCGTAAACGTCGGATATCCGGTCCTTCTGTCTTGATTCGCTTGACGCTGCTG”, the binding signal is 12.1 log fluorescence intensity.

For the sequence “CGGAAGTGTCGTAAACGCCGGATATCCGGTTCTTCTGTCTTGATTCGCTTGACGCTGCTG”, the binding signal was 13.1 log fluorescence intensity. With “CAGCATAGGACTTCCTCCCTGAAGCAATTGATAACCGTCTTGATTCGCTTGACGCTGCTG”, the binding signal is 12.7 log fluorescence intensity. As for “GTGTATAGGAACCCATCCAACACACGTGTTAAAATGGTCTTGATTCGCTTGACGCTGCTG”, the binding signal is 8.33 log fluorescence intensity. Then “TCCGGCTACCAGCTCCACCCACTTCAGGCCTTGTAGGTCTTGATTCGCTTGACGCTGCTG”, with 8.36 log fluorescence intensity; and “GGAAAAAGCCCCAGGGTAACACCGGAAGTGGGCTTAGTCTTGATTCGCTTGACGCTGCTG”, with 12.1 log fluorescence intensity; and “GGGAAGTGTCGTAAACGTCGGATATCCGGTTCTTCTGTCTTGATTCGCTTGACGCTGCTG”, with 11.9 log fluorescence intensity. With “GGAAAAAGGCCCAGGGTAAGACCGGAAGTGGGCTTAGTCTTGATTCGCTTGACGCTGCTG”, the binding signal was 12 log fluorescence intensity. Under “GAAAAAAGGCCCAGGGTAACACCGGAAGTGGGCTTAGTCTTGATTCGCTTGACGCTGCTG” stands 12.1 log fluorescence intensity; under “TGTCGGGTAAGGGCATGTAGATCACGTGAATGAAAAGTCTTGATTCGCTTGACGCTGCTG”, 8.41 log fluorescence intensity. Then “GGAAAAAGGCCCAAGGTAACACCGGAAGTGGGCTTAGTCTTGATTCGCTTGACGCTGCTG”, with 12.1 log fluorescence intensity; and “GGAAAAAGGCCCAGCGTAACACCGGAAGTGGGCTTAGTCTTGATTCGCTTGACGCTGCTG”, with 11.9 log fluorescence intensity.

On to “CGGAAGTGTCGTAAACGTCGGAGATCCGGTTCTTCTGTCTTGATTCGCTTGACGCTGCTG”, for which the binding signal was 8.83 log fluorescence intensity. Under “GATTAATTTCTGCCCTTTTTCGCACGTGCCATAACAGTCTTGATTCGCTTGACGCTGCTG” stands 8.42 log fluorescence intensity. Under “GGAAAAAGGCCCAGGGTAACGCCGGAAGTGGGCTTAGTCTTGATTCGCTTGACGCTGCTG” stands 10.7 log fluorescence intensity; under “CACAATTTTTACAGTAATGTAGCACGCGTAAATCCTGTCTTGATTCGCTTGACGCTGCTG”, 8.32 log fluorescence intensity. Under “GCTGCTGCGGTGCATACCCCACCGGATGTAACCCCGGTCTTGATTCGCTTGACGCTGCTG” stands 10 log fluorescence intensity; under “GTGTATAGGATCCCATCCAACACACGCGTTAAAATGGTCTTGATTCGCTTGACGCTGCTG”, 8.37 log fluorescence intensity.

Consider “TAAAGGGAAGACGGTTGTGGGAGTTCCGGGTATTAAGTCTTGATTCGCTTGACGCTGCTG”, for which the binding signal was 8.37 log fluorescence intensity. Then “GGAAAAAGGCCCAGGGTAACACGGGAAGTGGGCTTAGTCTTGATTCGCTTGACGCTGCTG”, with 8.49 log fluorescence intensity; and “CGGAAGTGTCGCAAACGTCGGATATCCGGTTCTTCTGTCTTGATTCGCTTGACGCTGCTG”, with 12 log fluorescence intensity. Then “CGGAAGTGTCGTAAACGTCGGATCTCCGGTTCTTCTGTCTTGATTCGCTTGACGCTGCTG”, with 8.47 log fluorescence intensity; and “CGGAAGTGTCGTAAGCGTCGGATATCCGGTTCTTCTGTCTTGATTCGCTTGACGCTGCTG”, with 11.7 log fluorescence intensity; and “CAGCATAGGACTTCTTCCCTGAACCAATTGATAACCGTCTTGATTCGCTTGACGCTGCTG”, with 8.33 log fluorescence intensity. Under “GGAAAAAGGCACAGGGTAACACCGGAAGTGGGCTTAGTCTTGATTCGCTTGACGCTGCTG” stands 12.1 log fluorescence intensity.

“GTGTATAGGATCCCATCGAACACACGTGTTAAAATGGTCTTGATTCGCTTGACGCTGCTG”: the binding signal is 8.36 log fluorescence intensity. Then “GCTGCTGCTGTGCATACCCCACCGGATGTGACCCCGGTCTTGATTCGCTTGACGCTGCTG”, with 9.42 log fluorescence intensity; and “TACTGACTTATATATGGGAATGCACATGAATAGACCGTCTTGATTCGCTTGACGCTGCTG”, with 8.32 log fluorescence intensity; and “GCAAAAAGGCCCAGGGTAACACCGGAAGTGGGCTTAGTCTTGATTCGCTTGACGCTGCTG”, with 11.9 log fluorescence intensity.

As for “GGAAAAAGGCCCAGGGTAACACCGGAAGTGGGTTTAGTCTTGATTCGCTTGACGCTGCTG”, the binding signal is 12 log fluorescence intensity.

“GCGGCTGCGGTGCATACCCCACCGGATGTGACCCCGGTCTTGATTCGCTTGACGCTGCTG”: the binding signal was 10 log fluorescence intensity.

Regarding “GGAAAAAGGCCCTGGGTAACACCGGAAGTGGGCTTAGTCTTGATTCGCTTGACGCTGCTG”, the binding signal was 12 log fluorescence intensity. Under “GGAAAAAGGCCCAGGGTAACACCGGAAGTGGGCTTGGTCTTGATTCGCTTGACGCTGCTG” stands 11.8 log fluorescence intensity; under “CACTGACTTATATATGCGAATGCACATGAATAGACCGTCTTGATTCGCTTGACGCTGCTG”, 8.35 log fluorescence intensity; under “AGGAAGTGTCGTAAACGTCGGATATCCGGTTCTTCTGTCTTGATTCGCTTGACGCTGCTG”, 12 log fluorescence intensity. Then “GGGAAAAGGCCCAGGGTAACACCGGAAGTGGGCTTAGTCTTGATTCGCTTGACGCTGCTG”, with 11.9 log fluorescence intensity; and “CGGAAGTGTCGTAAACTTCGGATATCCGGTTCTTCTGTCTTGATTCGCTTGACGCTGCTG”, with 11.9 log fluorescence intensity. Under “GGAAAAAGGCCCAGGGTAACACCGGAAGTGGGCTAAGTCTTGATTCGCTTGACGCTGCTG” stands 12.1 log fluorescence intensity.

On to “CGGAAGTGTCGTAAACGTCGGATATCAGGTTCTTCTGTCTTGATTCGCTTGACGCTGCTG”, for which the binding signal was 8.51 log fluorescence intensity. Under “CGGAAGTGTCGTAAACGTCGGATATCCGGTACTTCTGTCTTGATTCGCTTGACGCTGCTG” stands 11.8 log fluorescence intensity; under “GCTGCTGCGGTGCATACCCCACCGGATGTGTCCCCGGTCTTGATTCGCTTGACGCTGCTG”, 9.62 log fluorescence intensity; under “CTGGGACTTGACCCAACTCTGCCACGTGGGTCGCTTGTCTTGATTCGCTTGACGCTGCTG”, 8.36 log fluorescence intensity. For the sequence “CGGAAGTGTCGTAAACGTCGGATTTCCGGTTCTTCTGTCTTGATTCGCTTGACGCTGCTG”, the binding signal was 12.5 log fluorescence intensity.

As for “GGAAAACGGCCCAGGGTAACACCGGAAGTGGGCTTAGTCTTGATTCGCTTGACGCTGCTG”, the binding signal is 12 log fluorescence intensity. “CGGAAGTGTCGTAAACGTCTGATATCCGGTTCTTCTGTCTTGATTCGCTTGACGCTGCTG”: the binding signal was 11.8 log fluorescence intensity. For the sequence “TAAAGGCAAGACGGTTGTGGTAGTTCCGGGTATTAAGTCTTGATTCGCTTGACGCTGCTG”, the binding signal is 8.32 log fluorescence intensity. Then “GGATAAAGGCCCAGGGTAACACCGGAAGTGGGCTTAGTCTTGATTCGCTTGACGCTGCTG”, with 11.9 log fluorescence intensity; and “CTGGGACTTGAACCAACTCTGCCACGTGGGTCGTTTGTCTTGATTCGCTTGACGCTGCTG”, with 8.34 log fluorescence intensity. Under “CGGAAGTGTCGTAAACGTCCGATATCCGGTTCTTCTGTCTTGATTCGCTTGACGCTGCTG” stands 12.2 log fluorescence intensity. As for “GGAAAAAGGCCCAGGGTAACACCGGAAGTGGGCTGAGTCTTGATTCGCTTGACGCTGCTG”, the binding signal was 11.9 log fluorescence intensity. Then “GGAAAAAGGCCCAGGGTAACACCGGAAGTGGGCTTAGTCTTGATTCGCTTGACGCTGCTG”, with 12 log fluorescence intensity. Under “GCTGCTGCGGTGTATACCCCACCGGATGTGACCCCGGTCTTGATTCGCTTGACGCTGCTG” stands 10.1 log fluorescence intensity; under “GGAAAAAGGCCCAGGGTATCACCGGAAGTGGGCTTAGTCTTGATTCGCTTGACGCTGCTG”, 11.4 log fluorescence intensity; under “TAAAGGGAAGACGGCTGTGGTAGTTCCGGGTATTAAGTCTTGATTCGCTTGACGCTGCTG”, 8.35 log fluorescence intensity. Under “GGAAACAGGCCCAGGGTAACACCGGAAGTGGGCTTAGTCTTGATTCGCTTGACGCTGCTG” stands 11.8 log fluorescence intensity; under “TAAAGGGAAGACCGTTGTGGTAGTTCCGGGTATTAAGTCTTGATTCGCTTGACGCTGCTG”, 8.5 log fluorescence intensity; under “CAGCATAGGACTTCTTCCCTGAAGCAATTGATAACCGTCTTGATTCGCTTGACGCTGCTG”, 8.39 log fluorescence intensity.

In the case of “CGGAAGTGTCGTAAACGTCGGATATCCAGTTCTTCTGTCTTGATTCGCTTGACGCTGCTG”, the binding signal is 8.64 log fluorescence intensity. For the sequence “CGGAAGTGTCGTAAACGTCGGATGTCCGGTTCTTCTGTCTTGATTCGCTTGACGCTGCTG”, the binding signal is 9.65 log fluorescence intensity. Under “TAAAGGGAAGACGGTTGTGGTAGTTCCGGGTATTCAGTCTTGATTCGCTTGACGCTGCTG” stands 8.52 log fluorescence intensity; under “GCTGCTGCGGTGCACACCCCACCGGATGTGACCCCGGTCTTGATTCGCTTGACGCTGCTG”, 10.3 log fluorescence intensity.
